From PubChem
Insulin prom inh – inhibitors of insulin promoter-driven GFP, primary screen, imaging, TRM-6 cells (human fetal islet line), eGFP reporter, cell count; reporter expression induced with tamoxifen; inhibition, % at 2 µM; 130,000 tested, 0.9% active; AID 1273, 2008;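 active = inhibition above the mean plus 3 SD, with well images judged a real hit on visual review, cut at about 60% in these data, passing the limit was not always enough; inconclusive = inhibition over the cutoff but images rejected on review; inactive = inhibition not above the cutoff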
L major viab – Leishmania major promastigote growth inhibition, primary screen; Leishmania major promastigotes, resazurin fluorescence viability; inhibition, % at 10 µM; 200,000 tested, 9% active; AID 1063, 2008; in the data active = inhibition above about 50%;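 also: promastigotes grown with compound for 44 hours at 28 °C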
WT yeast gro inh – growth inhibition of WT strain, primary screen, mitochondrial fusion inhibitor project, WT and mutant strains, chemical genetic | inhibition, % at 10 µM | 190,000 tested, 2.1% active | AID 1362, 2008 | mitochondrial fusion phenotypic screen; in the data active = inhibition above about 58%; tested in S. cerevisiae
Insulin prom up – insulin promoter activators in MIN6 cells, imaging, high-content screening, mouse beta cells; MIN6 insulin promoter-GFP reporter; stronger effect = higher value; 190,000 tested, 0.3% active; z-score at 5 µM;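 active = z-score above 3 at 5 µM with at least 500 cells counted in the well; inconclusive = wells under 500 cells, flagged as cytotoxic or low count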
Cl transport mod – KCC2 cotransporter modulators, thallium flux, primary screen, cell-based, HEK293 KCC2, FluoZin-2 fluorescence, MLSMR | KCC2 cells, thallium flux FluoZin-2 fluorescence | 190,000 tested, 2.2% active | AID 1456, 2008 | Solute carrier family 12 member 5 (Homo sapiens), Q9H2X9 | B-score of Tl+ flux slope (higher = more flux/activation; lower = inhibition) at 10 µM;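 active = thallium flux slope and its plate-corrected score both differing from the plate sample mean at a set confidence after two filtering rounds, in either direction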;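 also: slope of fluorescence scaled to starting intensity during 10 to 20 s after thallium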
ROMK mod – ROMK potassium channel modulators, primary screen, cell-based, thallium flux, MLSMR library; Tet-inducible ROMK, thallium flux fluorescence; actives lie on both sides; B-score at 10 µM; 130,000 tested, 2% active; AID 1918, 2009;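 active = signal ratio slope over the read window, or its plate-corrected B-score, at least 3 SD from the plate mean, either direction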;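 also: B-score of the F/F0 ratio slope over 7 to 12 s after thallium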
Target sequence (P48048 whole entry, looked up): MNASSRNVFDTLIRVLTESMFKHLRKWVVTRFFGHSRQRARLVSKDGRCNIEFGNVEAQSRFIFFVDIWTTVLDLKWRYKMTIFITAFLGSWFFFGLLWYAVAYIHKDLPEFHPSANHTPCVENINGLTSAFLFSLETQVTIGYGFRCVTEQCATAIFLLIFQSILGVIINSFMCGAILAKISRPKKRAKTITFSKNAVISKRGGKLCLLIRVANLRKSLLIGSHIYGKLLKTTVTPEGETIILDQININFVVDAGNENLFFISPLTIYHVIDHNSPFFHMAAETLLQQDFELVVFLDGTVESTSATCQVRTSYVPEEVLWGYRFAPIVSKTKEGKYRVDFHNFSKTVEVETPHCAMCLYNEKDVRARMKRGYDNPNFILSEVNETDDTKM
L major 1uM – Leishmania major promastigote growth inhibition, confirmation, 1 µM repeat of primary hits. shares compounds with L major viab. L. major promastigote growth, resazurin fluorescence, 48 h. inhibition, % at 1 µM. 1,100 tested, 13% active. AID 1258, 2008;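 active = inhibition above about 50% in both repeat tests, limit read from the data; inconclusive = one repeat under the set limit, the other over it; inactive = both repeats under the set limit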
KCC2 sec1 – KCC2 modulators in sodium-free buffer, confirmation, cell-based, HEK293 KCC2, thallium flux, secondary assay | normalised thallium flux (F/F0 slope) at 10 µM | shares compounds with Cl transport mod | FluoZin2 fluorescence; stronger effect = higher value | 3,700 tested, 15% active;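 active = thallium flux slope above the same plate's solvent-only control mean plus 3 SD; inconclusive = the two replicate wells disagree; inactive = no significant difference from solvent-only control wells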
KCC2 bumet counter – thallium flux persisting under bumetanide in KCC2 cells, confirmation, counter-screen for KCC2 modulator project, cell-based, HEK293 KCC2, FluoZin2, secondary assay 3 | shares compounds with Cl transport mod | HEK293-KCC2 + bumetanide/ouabain; stronger effect = higher value | normalized thallium flux at 10 µM | 3,700 tested, 49% active | AID 1714, 2009;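 active = thallium entry rate above the same plate's blocked-transporter control wells by more than 3 SD; inconclusive = the two repeat wells disagree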;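 also: raw slope of fluorescence over initial fluorescence between 10 and 20 s after thallium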
KCC2 sec2 – KCC2 modulators without ouabain present, confirmation, cell-based, HEK293 KCC2, thallium flux, FluoZin2, secondary assay 2. shares compounds with Cl transport mod. normalized thallium flux at 10 µM. 3,700 tested, 23% active. thallium flux FluoZin2 fluorescence; actives lie on both sides; F/F0 rise rate, 10–20 s post-thallium;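 active = thallium flux slope more than 3 SD above or below the plate's solvent-only control mean, mostly below; inconclusive = the two repeat wells disagreed; inactive = no significant shift from solvent-only controls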;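 also: raw slope with 0.1% DMSO as baseline and bumetanide as block control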
HEK counter1 – thallium flux modulation in parental HEK cells, confirmation, counter-screen for KCC2 modulator project, cell-based, counterscreen 1; thallium flux rate (normalised fluorescence) at 10 µM; 3,700 tested, 46% active; shares compounds with Cl transport mod; HEK293 parental cells, thallium flux FluoZin2, ouabain; baseline-ratio fluorescence slope, 10–20 s after thallium;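 active = thallium flux rate significantly above the same plate's solvent-only control wells, beyond their mean plus 3 SD; inconclusive = the two replicate wells gave conflicting results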
KCC2 retest ouab – KCC2 inhibitors and activators, ouabain retest, confirmation, HEK-KCC2 cells | AID 1717, 2009 | HEK293-KCC2, thallium flux FluoZin2 fluorescence; bidirectional: low = inhibitor, high = activator | shares compounds with Cl transport mod | raw Tl+ flux slope (below DMSO = inhibition, above = activation) at 10 µM | 3,700 tested, 48% active;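 active = thallium flux slope beyond 3 SD from same-plate DMSO control mean in most replicates, usually higher, sometimes lower; inconclusive = repeat tests gave conflicting results; inactive = no significant difference from controls in most replicates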;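 also: slope of initial-normalized fluorescence between seconds 10 and 20 after thallium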
HEK293 Tl flux2 – native HEK Tl+ uptake effects, second counter-screen – HEK cells, counterscreen 2, counter-screen for KCC2 modulator project, confirmation; shares compounds with Cl transport mod; HEK293 parental, thallium flux FluoZin-2 fluorescence slope; thallium flux slope at 10 µM; 3,700 tested, 33% active;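 active = thallium flux slope above the same plate's solvent-control mean plus 3 SD in both duplicate wells; inconclusive = duplicate wells that disagreed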;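 also: run without ouabain in cells lacking the KCC2 cotransporter; slope of fluorescence scaled to its starting value between 10 and 20 s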
ROMK retest – ROMK channel modulator hit retest, confirmation, cell-based, thallium flux, duplicate, resupplied hits | 3,000 tested, 54% active | fluorescence ratio; stronger effect = lower value | normalized thallium flux (F/F0 slope) at 10 µM | shares compounds with ROMK mod;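 active = Flux at 10 µM at least 3 SD below or above vehicle control mean in one or both replicates; inconclusive = no clear call, values can overlap the other calls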
* hit, by the source's call. Most compounds without a hit are left out; they make up all but 12% or so of the library.

S=C1NC[C@H](CC2CCCCC2)N1CCCCC1CCCCC1 was read as Insulin prom up -0.53 and Cl transport mod 2.5.
For CC1(C)CC2(CC(c3ccc(F)cc3)c3ccc(O)cc3O2)NC(=S)N1 (stereo not given) the results were Insulin prom up -2.3, Cl transport mod -1.5 and ROMK mod 0.081.
`CCC(NC(=O)Nc1nnc(C(F)(F)F)s1)(C(F)(F)F)C(F)(F)F` gave L major viab 101*, WT yeast gro inh 40, Insulin prom up -0.4, ROMK mod -5.8*, L major 1uM -7 and ROMK retest 0.062*.
Screening C=CCSc1nc2ccccc2c(=O)n1Cc1ccccc1 returned Insulin prom inh -33, L major viab 7, WT yeast gro inh 24, Insulin prom up -0.66, Cl transport mod 0.96 and ROMK mod 0.46.
COCCNC(=S)N/N=C(\C)c1ccc(OC(F)F)cc1 was read as Insulin prom up 0.72 and Cl transport mod 1.5.
Screening CCC1(CC)Cc2ccccc2C(=O)N1 returned Insulin prom up -0.16 and Cl transport mod -0.68.
For O=C1CCC([N+](=O)[O-])C(c2cccc(Br)c2)N1 (stereo not given) the results were Insulin prom inh 30, L major viab 54*, WT yeast gro inh -15, Insulin prom up -0.49, Cl transport mod 0.74, ROMK mod 0.031 and L major 1uM -10.
For CC1CN(c2oc(-c3ccco3)nc2S(=O)(=O)c2ccccc2)CC(C)O1 (stereo not given) the results were Insulin prom inh 18, L major viab -3, WT yeast gro inh 6, Insulin prom up -0.56, Cl transport mod 0.84 and ROMK mod -1.8.
`COc1ccc(Cn2c(-c3ccc(OC)cc3)nc3ccccc32)cc1` gave Insulin prom inh -9, L major viab 62*, WT yeast gro inh 55, Insulin prom up -1.1, Cl transport mod -0.025, ROMK mod -2.5*, L major 1uM 63* and ROMK retest inconclusive.
Screening O=C(/C=C/c1ccccc1)CC(O)(c1ccccc1)C(F)(F)F (stereo not given) returned Insulin prom inh 50, L major viab 100*, WT yeast gro inh 43, Insulin prom up 0.33, Cl transport mod -0.63, ROMK mod -4.8*, L major 1uM 76* and ROMK retest 0.052*.
Screening O=c1[nH]sc2ccccc12 returned Insulin prom inh -55, L major viab 67*, WT yeast gro inh 25, Insulin prom up 0.77, ROMK mod -4.5*, L major 1uM 31 and ROMK retest 0.052*.
For O=C(c1ccccc1[N+](=O)[O-])n1cnc2ccccc21 the results were L major viab -2, WT yeast gro inh -21, Insulin prom up -0.05 and ROMK mod 0.13.
NC1=NC2=C(CCCC2)C2(CCCCC2)S1 was read as L major viab 54*, WT yeast gro inh 5, Insulin prom up -2.1, Cl transport mod -0.45, ROMK mod -3.1*, L major 1uM 15 and ROMK retest 0.064*.
Screening COC(=O)[C@H](Cc1c[nH]c2ccccc12)NC(=O)Nc1ccccc1OC returned Insulin prom up -0.39, Cl transport mod -0.68 and ROMK mod -1.9.
For N=C(N)SCc1cn(-c2ccccc2)nc1-c1ccc(Br)cc1 the results were L major viab 101*, WT yeast gro inh 85*, Insulin prom up -0.06, Cl transport mod 0.42, ROMK mod -2.1*, L major 1uM 79* and ROMK retest 0.055*.
Screening C=CCn1c(Cc2cccs2)nnc1SCC(=O)NCc1ccco1 returned Insulin prom inh 23, L major viab -9, WT yeast gro inh 2, Insulin prom up 0.25 and ROMK mod 0.014.
`CCCCCCCC1CC(CSC(=N)N)OC1=O` (stereo not given) gave Insulin prom inh 31, L major viab 100*, WT yeast gro inh -7, Insulin prom up 0.03, Cl transport mod 0.59, ROMK mod -5*, L major 1uM 8 and ROMK retest 0.058*.
